Results as given in PubChem BioAssay (NCATS).
Records with an inconclusive call do not appear. Entries that show only a call come without a potency. Unmarked numbers belong to inactive results. Active and inactive are the calls of the source. The call rests on the fitted dose curve; in most records, active means well fitted curve in the direction sought with a large enough effect; inconclusive means small, poorly fitted or top-dose-only effect, or another doubt; inactive means no such curve, though single readings can be large; an effect the other way counts as inactive or inconclusive.

Tests used:
[1] = molecular target: Cellular tumor antigen p53 (Homo sapiens) (UniProt P04637); assay: Primary qHTS for small molecule compounds that upregulate eGFP-tagged delta133p53alpha (in N-terminal) cells. (AID 2060322); details: NCI-H358 eGFP-delta133p53alpha fluorescence, 24 h; activation: active compounds read high; further: nearly all actives have a fitted effect of over 75% in size; further: potency means the concentration at half of the fitted maximal effect; on activation: series mostly up to about 56 µM
How it was run: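 NCI-H358 cells pre-induced 24 h with 10 ng/ml doxycycline to express N-terminal eGFP-delta133p53alpha, then dosed 24 h at 37C without doxycycline; fixed, Hoechst-stained, GFP intensity by laser scanning cytometry, normalized to DMSO (0%) and 57.5 uM 5-azacytidine (100%).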

[2] = molecular target: Aldehyde dehydrogenase, mitochondrial (Homo sapiens) (UniProt P05091); assay: qHTS for Inhibitors of the Aldehyde Dehydrogenase Family (ALDH2) Primary screen (AID 2061308); further: nearly all actives have a fitted effect of over 55% in size
[3] = molecular target: Retinaldehyde dehydrogenase 3 (Homo sapiens) (UniProt P47895); assay: qHTS for Inhibitors of the Aldehyde Dehydrogenase Family (ALDH1A3) Primary screen (AID 2061315)

Chain of Cellular tumor antigen p53 (Homo sapiens) (P04637 whole entry, looked up): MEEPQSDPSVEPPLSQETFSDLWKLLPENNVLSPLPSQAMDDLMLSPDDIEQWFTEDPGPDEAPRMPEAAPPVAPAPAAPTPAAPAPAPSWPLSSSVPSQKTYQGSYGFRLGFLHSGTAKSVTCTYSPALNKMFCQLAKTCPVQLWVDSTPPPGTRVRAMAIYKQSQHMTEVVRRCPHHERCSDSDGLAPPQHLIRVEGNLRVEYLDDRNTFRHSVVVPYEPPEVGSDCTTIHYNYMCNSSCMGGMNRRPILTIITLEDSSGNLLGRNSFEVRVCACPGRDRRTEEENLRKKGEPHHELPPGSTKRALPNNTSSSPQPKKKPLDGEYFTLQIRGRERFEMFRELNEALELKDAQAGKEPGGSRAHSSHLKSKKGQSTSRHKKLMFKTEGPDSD

SMILES	activation [1]	Potency [2]	Potency [3]	activity change, negative = inhibition [2]	activity change, negative = inhibition [3]	Potency [1]
C=C1CCC2C(C)(C)CC(=O)CC2(C)C1CCC(C)CCO (centres undefined)	6.25%	inactive	inactive	–	–	–
COc1cc2c(cc1OC)N1C(=O)C[C@@]34C=CC[N@+]5([O-])CC[C@H]2[C@H](CC3)[C@@]145	5.36%	inactive	inactive	–	–	–
CC1CCC2(NC1)OC1C(O)C3C4CCC5CC(O[C@@H]6O[C@H](CO)[C@@H](O)[C@H](O)[C@H]6O[C@@H]6O[C@@H](C)[C@H](O)[C@@H](O)[C@H]6O)CCC5(C)C4CCC3(C)C1C2C (some centres undefined)	-15.3%	inactive	inactive	–	–	–
O=C(O)Cc1cccc(-c2cc(CCCCCCc3ccc(O[C@H]4O[C@H](CO)[C@@H](O)[C@H](O)[C@@H]4O)c(-c4cccc(CC(=O)O)c4)c3)ccc2O[C@H]2O[C@H](CO)[C@@H](O)[C@H](O)[C@@H]2O)c1	4.33%	–	–	-4.79% [at 0.464 µM]	-13.7% [at 0.464 µM]	–
Cc1cc(O)cc2c1O[C@](C)(CCC[C@H](C)CCC[C@H](C)CCCC(C)C)CC2	-16.4%	inactive	inactive	–	–	–
C/C=C(\C)C(=O)O[C@H]1C=CC(=O)O[C@H]1/C=C/[C@H](O)[C@@H](C)O	–	inactive	inactive	–	–	21.3 µM (active)
C[C@@H]1O[C@@H](O[C@H]2[C@@H]3C=CO[C@@H](O[C@@H]4O[C@H](CO)[C@@H](O)[C@H](O)[C@H]4O)[C@@H]3[C@@]3(CO)O[C@@H]23)[C@H](O)[C@H](OC(=O)/C=C/c2ccccc2)[C@H]1O	0.763%	inactive	inactive	–	–	–
C=C1C[C@]23C[C@H]1CC[C@H]2[C@]1(C)CC[C@H](O)[C@@](C)(C(=O)O)[C@H]1[C@@H]3C(=O)O	-6.11%	inactive	inactive	–	–	–
COc1cc(O)c(C(=O)CCc2ccc(O)cc2)c(O[C@@H]2O[C@H](CO)[C@@H](O)[C@H](O)[C@H]2O)c1	–	inactive	inactive	–	–	7.38 µM (active)
COC1=CC(=O)O[C@@H](CCc2ccccc2)[C@@H]1O	-13%	inactive	inactive	–	–	–
CC(C)=C1CC2[C@](C)(CC[C@@H](OC(=O)C3(C)OC3C)[C@@]2(C)O)CC1=O (some centres undefined)	-20.6%	inactive	inactive	–	–	–
COC(=O)CC(C)(O)CC(=O)OCc1ccc(O[C@@H]2O[C@H](CO)[C@@H](O)[C@H](O)[C@H]2O)cc1 (some centres undefined)	-5.34%	inactive	inactive	–	–	–
C[C@]1(O)CC[C@@H]2C(C(=O)O)=CO[C@@H](O[C@@H]3O[C@H](COC(=O)c4ccc(O)cc4)[C@@H](O)[C@H](O)[C@H]3O)[C@@H]21	0.893%	inactive	inactive	–	–	–
CC(=O)OC/C=C(\C)C(CC1C(C)=C(OC(C)=O)C(=O)C2C(C)(C)C(O)CCC12C)OC(C)=O (centres undefined)	-2.68%	inactive	inactive	–	–	–
C[C@H](CCC(=O)O)[C@H]1CC[C@H]2[C@@H]3C[C@H](O)[C@@H]4C[C@H](O)CC[C@]4(C)[C@H]3CC[C@]12C	1%	inactive	inactive	–	–	–
C/C=C(\C)C(=O)OC1C(C)C2(O)C3C=C(C)C(=O)C3CC(CO)=CC2C2C(C)(C)C12OC(C)=O (centres undefined)	-19.8%	inactive	inactive	–	–	–
COC(=O)C1=COC(OC2OC(CO)C(O)C(O)C2O)C2C1CC(OC(=O)C(O)CC(=O)O)C2C (centres undefined)	10.7%	inactive	inactive	–	–	–
COc1cc(C(=O)OC(COCCC(C)C)CN2CCOCC2)cc(OC)c1OC (centres undefined)	14.3%	inactive	inactive	–	–	–
CC(=O)OCC(=O)[C@@]12O[C@@H]1C[C@H]1[C@@H]3CC=C4C[C@@H](O)CC[C@]4(C)[C@H]3CC[C@@]12C	29%	inactive	inactive	–	–	–
NC[C@H]1CCC[C@@H](CNC(=O)[C@@H](Cc2c[nH]c3ccccc23)NC(=O)N2CCC3(C=Cc4ccccc43)CC2)C1	3%	inactive	inactive	–	–	–
O=C(O)c1ccc(NC(=O)[C@H](CC2CCCC2)n2cnc(C(F)(F)F)c2)nc1	-23.2%	inactive	inactive	–	–	–
OC[C@H]1O[C@@H](OCc2ccccc2)[C@H](O[C@@H]2OC[C@@H](O)[C@H](O)[C@H]2O)[C@@H](O)[C@@H]1O	-14.3%	inactive	inactive	–	–	–
COC1=Cc2c(nc3n(c2=O)C(C)C(=O)NC3(O)C(C)C)OC=C1 (centres undefined)	-17.6%	inactive	inactive	–	–	–
